# Laboratory results published in PubChem BioAssay (NCATS).
# Results filed as inconclusive are left out. Where a call stands in place of a potency, no number is given. Active and inactive are the calls of the source. Unless noted, calls come from the whole dose curve; as a rule, active = well fitted curve in the direction sought with a large enough effect; inconclusive = small, poorly fitted or top-dose-only effect, or another doubt; inactive = no such curve, though single readings can be large; an effect the other way counts as inactive or inconclusive.
# Tests used:
# [1] = molecular target: Cytochrome P450 3A4 (Homo sapiens) (UniProt P08684); assay: qHTS Assay for Inhibitors and Substrates of Cytochrome P450 3A4 (AID 884); note: nearly all actives have a fitted effect of over 50% in size
# How it was run: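 20 nM human CYP3A4 with 25 uM Luciferin-PPXE (at KM) in 200 mM KPO4, preincubated 10 min with compound; NADPH regeneration started a 60 min RT reaction. Luciferin detected by luminescence, normalized to 57 uM ketoconazole as full inhibition.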
# [2] = molecular target: Ubiquitin carboxyl-terminal hydrolase 1 (Homo sapiens) (UniProt O94782); assay: Inhibitors of USP1/UAF1: Pilot qHTS (AID 504865);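 note: rhodamine fluorescence freed from ubiquitin-rhodamine substrate followed over time; top concentration of the series differs between compounds; nearly all actives have a fitted effect of over 35% in size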
# How it was run: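 In 50mM HEPES pH 7.8 containing 0.5mM EDTA, 1mM TCEP, 0.1 mg/ml BSA and 0.01% Tween-20, 1nM USP1/UAF1 is exposed to compound for 15 min, then Ub-Rho (150nM final) is added and fluorescence is read over time.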
# [3] = molecular target: DNA dC->dU-editing enzyme APOBEC-3G (Homo sapiens) (UniProt Q9HC16); assay: qHTS for inhibitors of Vif-A3G interactions: Validation (AID 588379)
# How it was run: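 HeLa cells stably expressing Vif and A3G-eYFP, 700 cells/well, incubated overnight at 37 deg C, then exposed to compound overnight at 37 deg C. Inhibition of Vif-mediated degradation read as increased yellow fluorescence (Ex 488/Em 500-530) by laser-scanning cytometry.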
# [4] = tested on: Zika virus NS2B-NS3 protease; assay: Primary screen GU AMC qHTS for Zika virus inhibitors (AID 1347154); note: nearly all actives have a fitted effect of over 70% in size
# How it was run: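 Unlinked Zika NS2B hydrophilic domain/NS3 protease domain noncovalent complex (25 nM final) in 10 mM Tris-HCl pH 8.0, 0.01% Tween 20, with AMC peptide substrate. Fluorescence (ex 340, em 450 nm) change over 15 min, room temperature; percent inhibition fitted to 4-parameter Hill equation.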
# [5] = Primary qHTS for small molecule stabilizers of the endoplasmic reticulum resident proteome: Secreted ER Calcium Modulated Protein (SERCaMP) assay (AID 1508630)
# How it was run: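 GLuc-SERCaMP-expressing SH-SY5Y cells, pretreated 16 h with compound, are challenged with thapsigargin to empty ER calcium stores; after 4 h, coelenterazine is added directly to the medium and luminescence is imaged.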
# [6] = AP1 Signaling Pathway (AID 357; active = well fitted curve in either direction with a large enough effect, not every such curve was filed as active;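 note: ME-180 reporter cells stimulated with EGF at its EC50 level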); conditions: ME-180 AP-1-bla reporter, EGF-induced, beta-lactamase ratio, 5 h; at 38 µM (top of the series)
# How it was run: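 Cells are seeded overnight, exposed to compound titrations and an EC50 level of EGF for 5 hours at 37 °C, then loaded with CCF4 dye for 2.5 hours. Beta-lactamase activity under the AP-1 element is read as a blue/green ratio.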
# [7] = molecular target: Cytochrome P450 1A2 (Homo sapiens) (UniProt P05177); assay: p450-cyp1a2 (AID 410; calls by dose curve)
# How it was run: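 Human CYP1A2 (20nM) demethylated Luciferin-ME at its Km (100uM) in 100mM KPO4. After 10 min compound preincubation, NADPH regeneration ran the reaction 60 min at room temperature. Luciferin was read by luminescence, normalized to 57 uM furafylline.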
# [8] = NFAT Signaling Pathway (AID 444; active = well fitted curve in either direction with a large enough effect, not every such curve was filed as active;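 note: carbachol stimulus at about its EC50 of 1 µM final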); conditions: Jurkat NFAT-bla M1, carbachol, beta-lactamase ratio, 5 h; at 38 µM (top of the series)
# How it was run: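 Jurkat cells carrying an NFAT-driven β-lactamase reporter and co-transfected muscarinic M1 receptor were treated with compound plus carbachol (1 uM final, an EC50 level) for 5 h at 37 °C. CCF4 loading followed for 1 h at RT; 460/530 nm ratio gave %activity.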
# [9] = Stat Signaling Pathway (AID 446; active = well fitted curve in either direction with a large enough effect, not every such curve was filed as active;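 note: ME-180 cervical cancer cells given 40 pM IL-6 alongside compound; SIE-controlled beta-lactamase reporter measured as 460/530 nm FRET emission ratio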); conditions: ME-180 (cervical carcinoma) SIE beta-lactamase reporter, IL-6 stimulated, 5 h; at 38 µM (top of the series)
# How it was run: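 IL-6/STAT signaling read in ME-180 cells via an SIE beta-lactamase reporter. Stimulus was 40 pM IL-6 (its AC50) for 5 hrs, so both activation and inhibition register.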
# [10] = molecular target: Glucocorticoid receptor (Homo sapiens) (UniProt P04150); assay: GR-GFP Redistribution (AID 450;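 active = compounds whose dose series gives a full or clear partial fitted curve of increased nuclear translocation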; note: potency is the fitted concentration of half-maximal effect); conditions: U2OS GR-GFP nuclear translocation, laser cytometry, 2 h
# [11] = molecular target: Glucocorticoid receptor (Homo sapiens) (UniProt P04150); assay: GR-EFC Redistribution (AID 451; calls by dose curve; note: potency is the fitted concentration of half-maximal effect); conditions: CHO-K1 GR-EFC translocation, beta-gal luminescence, 2 h
# How it was run: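 CHO-K1 cells stably expressing nuclear-localized β-gal enzyme acceptor and GR fused C-terminally to the enzyme donor fragment; ligand-driven nuclear translocation restores β-gal by complementation. Compounds titrated up to 46 uM final, 2 h at 37 °C; luminescence read.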
# [12] = molecular target: Mitogen-activated protein kinase 10 (Mus musculus) (UniProt Q61831); assay: JNK3 AlphaScreen Assay (AID 530; active = well fitted curve in either direction with a large enough effect, not every such curve was filed as active;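 note: kinase came from lysate of stimulated human HepG2 cells; signal reports phosphorylation of biotinylated GST-cJun 1-79 at Ser73 with 10 µM ATP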)
# How it was run: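 JNK3 came from HepG2 lysates pre-activated with IL-1beta and TNF-alpha and phosphorylated biotinylated GST-cJun (1-79) at 10 uM ATP, pH 7.6, room temperature. Compounds were titrated. AlphaScreen signal used anti-phospho-cJun (Ser73) antibody.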
# [13] = molecular target: 3',5'-cyclic-AMP phosphodiesterase 4B (Homo sapiens) (UniProt Q07343); assay: qHTS Assay for Inhibitors of PDE-IV (AID 607; active = well fitted activation curve with a large enough effect in the main read-out, with a control signal flat, not every such curve was filed as active)
# How it was run: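 Live HEK293 cells with a modified cyclic nucleotide-gated (CNG) channel report intracellular cAMP via membrane-potential dye fluorescence (ex 535/em 590 nm). Endogenous PDE-IV was targeted. Compounds were tested at up to 22.9 uM final; RO 20-1724 100 uM served as control.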
# [14] = molecular target: Guanine nucleotide-binding protein G(i) subunit alpha-1 (Homo sapiens) (UniProt P63096); assay: qHTS Assay for Inhibitors of RGS12 GoLoco Motif Activity (Green Fluorophore) (AID 879);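 note: negative values mean loss of peptide binding seen as reduced polarization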
# How it was run: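 Fluorescence polarization assay: 50 nM Gαi1 with 10 nM FITC-labeled RGS12 GoLoco peptide in 10 mM Tris pH 7.5, 150 mM NaCl, 0.1 mM GDP, 0.05% NP40, 10 min at room temperature with compound.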
# [15] = molecular target: Cytochrome P450 2C9 (Homo sapiens) (UniProt P11712); assay: qHTS Assay for Inhibitors and Substrates of Cytochrome P450 2C9 (AID 883); note: nearly all actives have a fitted effect of over 60% in size
# How it was run: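 Human CYP2C9 (10nM) hydroxylated Luciferin-H (100uM, at its KM) to luciferin in 25mM KPO4. Compound was preincubated 10 min at 37C, then NADPH regeneration started a 60 min reaction at 37C. Luminescence was read after detection reagent, normalized to 57uM sulphaphenazole.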
# [16] = molecular target: Cytochrome P450 2D6 (Homo sapiens) (UniProt P10635); assay: qHTS Assay for Inhibitors and Substrates of Cytochrome P450 2D6 (AID 891); note: potency is the fitted concentration of half-maximal effect; nearly all actives have a fitted effect of over 60% in size
# How it was run: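 Human CYP2D6 (5 nM) with 30 uM Luciferin-ME EGE (at Km) in 100 mM KPO4, compound preincubated 10 min, then NADPH regeneration system for 60 min at room temperature. Luciferin read by luminescence; normalized to 1.43 uM quinidine.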
# [17] = molecular target: Muscarinic acetylcholine receptor M1 (Rattus norvegicus) (UniProt P08482); assay: qHTS Assay for Antagonists of Acetylcholine Muscarinic M1 Receptor: Measurement of IP-One Response (AID 944); note: nearly all actives have a fitted effect of over 75% in size
# How it was run: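 CHO cells expressing rat M1 receptor, recovered overnight, were pre-incubated 10 min with compound, then stimulated 30 min with carbachol at EC80 (200 nM) in LiCl-containing buffer, pH 7.4. IP1 accumulation was read by HTRF (620/665 nm).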
# [18] = molecular target: Pyruvate kinase (Leishmania mexicana) (UniProt Q27686); assay: qHTS Validation Assay for Inhibitors of Leishmania Mexicana Pyruvate Kinase (AID 945)
# How it was run: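 Substrate mix (0.5 mM PEP, 0.1 mM ADP, 7 mM MgCl2, 50 mM KCl, pH 7.2 imidazole) received compound by pin tool, then 0.2 nM LmPYK E451W. After 1 h at room temperature, PKLight was added and luminescence measured.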
# [19] = molecular target: Pyruvate kinase PKM (Homo sapiens) (UniProt P14618); assay: qHTS Assay for Activators of Human Muscle Pyruvate Kinase (AID 954; active = well fitted curve in the direction sought with a large enough effect, not every such curve was filed as active)
# How it was run: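 Enzyme was run at intermediate activity so both inhibitors and activators could be detected. ATP formed from ADP and PEP by 0.1 nM human PKM2 during a 1 h room-temperature incubation was quantified by coupled luciferase luminescence.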
# [20] = molecular target: Alpha-galactosidase A (Homo sapiens) (UniProt P06280); assay: Counterscreen for Glucocerebrosidase Inhibitors: qHTS Assay for Human alpha-Galactosidase at pH 4.5 (AID 992)
# How it was run: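 Read-out is 4-methylumbelliferone fluorescence (365 nm excitation, 440 nm emission) after a pH 10 NaOH/glycine stop. Reactions held 2 nM enzyme and 80 uM substrate at pH 4.5 for 20 min at room temperature.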
# [21] = molecular target: alpha-glucosidase (Oryza sativa, rice) (UniProt Q653V4); assay: Counterscreen for Glucocerebrosidase Inhibitors: qHTS Assay for Rice alpha-Glucosidase at pH 5.0 (AID 997)
# How it was run: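 Rice alpha-glucosidase (4 nM final) with 400 uM 4-methylumbelliferyl-alpha-D-glucopyranoside in citrate buffer pH 5.0, 20 min at room temperature, stopped at pH 10; fluorescence 365/440 nm, compounds 0.7 nM–77 uM, AC50 from Hill fits.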
# [22] = qHTS Assay for Lipid Storage Modulators (AID 1519; calls by dose curve); conditions: Drosophila S3 cells, BODIPY lipid droplet/cell ratio, laser cytometry, cells loaded with oleic acid
# How it was run: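 Cells seeded at 5,000 per well were treated with compounds over a concentration series and loaded with oleic acid (400 uM, as added). Lipid droplet fluorescence (488 nm excitation, 500-530 nm channel) was read by laser-scanning cytometry and normalized to 20 uM Triacsin C.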
# Sequence of Glucocorticoid receptor (Homo sapiens) (P04150 whole entry, looked up, the tested form may be a part): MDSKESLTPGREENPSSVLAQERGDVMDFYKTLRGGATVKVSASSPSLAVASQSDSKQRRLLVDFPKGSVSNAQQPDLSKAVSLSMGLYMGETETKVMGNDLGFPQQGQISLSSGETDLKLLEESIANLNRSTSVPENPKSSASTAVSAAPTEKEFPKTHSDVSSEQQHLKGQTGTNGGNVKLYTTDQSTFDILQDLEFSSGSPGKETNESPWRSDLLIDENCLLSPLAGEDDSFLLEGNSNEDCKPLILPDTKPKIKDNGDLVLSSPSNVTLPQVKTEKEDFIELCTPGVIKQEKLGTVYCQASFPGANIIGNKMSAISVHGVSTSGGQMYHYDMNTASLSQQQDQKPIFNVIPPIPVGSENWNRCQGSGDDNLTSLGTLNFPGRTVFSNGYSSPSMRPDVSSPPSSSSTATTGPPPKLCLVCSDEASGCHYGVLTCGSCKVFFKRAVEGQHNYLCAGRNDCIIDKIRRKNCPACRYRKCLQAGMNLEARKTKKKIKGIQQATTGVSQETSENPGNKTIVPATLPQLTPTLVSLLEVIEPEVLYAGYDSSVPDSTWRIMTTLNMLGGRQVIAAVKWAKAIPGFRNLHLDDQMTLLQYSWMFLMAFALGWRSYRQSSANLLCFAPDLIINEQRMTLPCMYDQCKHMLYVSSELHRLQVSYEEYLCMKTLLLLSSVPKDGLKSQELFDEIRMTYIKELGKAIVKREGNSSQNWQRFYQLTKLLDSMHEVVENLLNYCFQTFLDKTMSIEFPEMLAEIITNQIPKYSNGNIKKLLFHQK
# Sequence of DNA dC->dU-editing enzyme APOBEC-3G (Homo sapiens) (Q9HC16 whole entry, looked up): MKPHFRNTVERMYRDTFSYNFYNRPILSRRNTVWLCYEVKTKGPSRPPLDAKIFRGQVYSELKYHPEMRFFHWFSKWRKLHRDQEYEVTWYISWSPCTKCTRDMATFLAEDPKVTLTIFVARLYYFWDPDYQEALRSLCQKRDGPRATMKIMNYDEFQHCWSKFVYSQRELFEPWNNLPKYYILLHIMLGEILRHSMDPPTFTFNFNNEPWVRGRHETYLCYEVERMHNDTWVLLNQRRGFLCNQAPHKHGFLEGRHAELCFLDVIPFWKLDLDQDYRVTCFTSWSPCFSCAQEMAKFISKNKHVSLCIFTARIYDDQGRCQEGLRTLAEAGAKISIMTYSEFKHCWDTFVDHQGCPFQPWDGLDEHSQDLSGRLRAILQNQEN
# Sequence of 3',5'-cyclic-AMP phosphodiesterase 4B (Homo sapiens) (Q07343 whole entry, looked up): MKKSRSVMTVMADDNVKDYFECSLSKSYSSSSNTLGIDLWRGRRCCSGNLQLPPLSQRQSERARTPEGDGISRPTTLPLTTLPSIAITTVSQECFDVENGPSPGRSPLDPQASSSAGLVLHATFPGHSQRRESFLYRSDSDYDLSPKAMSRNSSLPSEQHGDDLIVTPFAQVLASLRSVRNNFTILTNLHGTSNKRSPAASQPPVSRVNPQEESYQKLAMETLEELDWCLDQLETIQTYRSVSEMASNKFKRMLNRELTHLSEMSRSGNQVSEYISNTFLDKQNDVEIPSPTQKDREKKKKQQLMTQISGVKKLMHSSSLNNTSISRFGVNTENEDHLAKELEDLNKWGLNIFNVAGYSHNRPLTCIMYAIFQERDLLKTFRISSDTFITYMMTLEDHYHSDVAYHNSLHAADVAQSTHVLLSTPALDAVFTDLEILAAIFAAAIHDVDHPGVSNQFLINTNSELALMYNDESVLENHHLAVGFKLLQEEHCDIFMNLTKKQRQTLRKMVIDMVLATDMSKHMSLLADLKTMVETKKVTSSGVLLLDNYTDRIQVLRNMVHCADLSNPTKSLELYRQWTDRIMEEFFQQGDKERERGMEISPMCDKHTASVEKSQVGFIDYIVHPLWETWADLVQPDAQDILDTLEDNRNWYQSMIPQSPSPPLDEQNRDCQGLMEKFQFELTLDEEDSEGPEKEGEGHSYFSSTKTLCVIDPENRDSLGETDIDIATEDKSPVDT
# Sequence of Pyruvate kinase (Leishmania mexicana) (Q27686 2-499 E452W): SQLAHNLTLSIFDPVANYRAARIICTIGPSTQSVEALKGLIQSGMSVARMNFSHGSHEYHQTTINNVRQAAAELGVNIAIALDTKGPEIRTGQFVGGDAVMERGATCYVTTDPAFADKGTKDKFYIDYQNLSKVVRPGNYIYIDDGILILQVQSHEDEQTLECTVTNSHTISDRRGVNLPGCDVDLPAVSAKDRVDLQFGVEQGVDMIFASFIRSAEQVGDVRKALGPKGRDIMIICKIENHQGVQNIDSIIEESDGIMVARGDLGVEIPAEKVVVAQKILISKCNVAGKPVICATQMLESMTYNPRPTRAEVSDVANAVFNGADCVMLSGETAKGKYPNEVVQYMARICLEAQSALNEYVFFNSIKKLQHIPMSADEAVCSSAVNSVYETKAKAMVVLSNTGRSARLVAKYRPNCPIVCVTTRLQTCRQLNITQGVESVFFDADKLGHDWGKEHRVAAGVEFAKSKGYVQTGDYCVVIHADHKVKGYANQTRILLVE
# Sequence of Muscarinic acetylcholine receptor M1 (Rattus norvegicus) (P08482 whole entry, looked up): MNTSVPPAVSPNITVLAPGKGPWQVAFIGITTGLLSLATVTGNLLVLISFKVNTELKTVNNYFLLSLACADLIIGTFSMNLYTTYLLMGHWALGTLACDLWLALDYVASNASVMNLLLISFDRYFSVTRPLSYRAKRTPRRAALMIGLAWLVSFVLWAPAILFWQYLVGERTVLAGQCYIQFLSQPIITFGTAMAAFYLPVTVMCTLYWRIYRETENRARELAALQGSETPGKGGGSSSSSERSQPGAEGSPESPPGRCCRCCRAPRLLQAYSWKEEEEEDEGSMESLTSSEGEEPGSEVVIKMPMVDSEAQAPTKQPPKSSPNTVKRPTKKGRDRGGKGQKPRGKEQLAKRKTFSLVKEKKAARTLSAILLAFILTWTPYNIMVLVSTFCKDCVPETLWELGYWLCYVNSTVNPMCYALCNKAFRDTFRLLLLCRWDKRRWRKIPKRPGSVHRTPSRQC
# Sequence of Cytochrome P450 2C9 (Homo sapiens) (P11712 whole entry, looked up): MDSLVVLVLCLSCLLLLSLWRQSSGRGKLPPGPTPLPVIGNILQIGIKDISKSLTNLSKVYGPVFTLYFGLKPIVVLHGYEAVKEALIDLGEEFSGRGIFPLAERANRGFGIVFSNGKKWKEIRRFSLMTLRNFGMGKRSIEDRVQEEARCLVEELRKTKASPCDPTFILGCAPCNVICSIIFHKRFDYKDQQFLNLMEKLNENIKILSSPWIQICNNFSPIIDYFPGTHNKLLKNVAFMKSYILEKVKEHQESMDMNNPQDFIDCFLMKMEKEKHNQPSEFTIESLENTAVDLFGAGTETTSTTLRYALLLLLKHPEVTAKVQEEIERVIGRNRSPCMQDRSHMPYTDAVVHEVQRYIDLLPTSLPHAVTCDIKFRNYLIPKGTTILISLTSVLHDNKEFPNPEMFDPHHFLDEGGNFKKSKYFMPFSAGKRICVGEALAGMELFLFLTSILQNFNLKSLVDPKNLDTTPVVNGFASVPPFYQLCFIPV
# Sequence of Pyruvate kinase PKM (Homo sapiens) (P14618 whole entry, looked up): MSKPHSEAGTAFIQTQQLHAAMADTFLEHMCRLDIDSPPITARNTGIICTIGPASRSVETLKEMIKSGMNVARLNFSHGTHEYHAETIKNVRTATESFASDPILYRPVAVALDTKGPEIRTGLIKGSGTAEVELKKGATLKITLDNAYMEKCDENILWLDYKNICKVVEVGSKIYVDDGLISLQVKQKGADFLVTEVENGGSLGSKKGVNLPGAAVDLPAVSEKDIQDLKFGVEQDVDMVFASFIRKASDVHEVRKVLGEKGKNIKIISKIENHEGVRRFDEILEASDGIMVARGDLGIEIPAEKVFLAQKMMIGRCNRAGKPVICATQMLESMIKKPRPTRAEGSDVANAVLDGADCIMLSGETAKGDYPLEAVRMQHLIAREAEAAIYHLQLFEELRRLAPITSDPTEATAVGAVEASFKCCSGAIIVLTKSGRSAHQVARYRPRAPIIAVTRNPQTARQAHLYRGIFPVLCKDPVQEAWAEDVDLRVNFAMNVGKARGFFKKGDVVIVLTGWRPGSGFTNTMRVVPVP
# Sequence of Alpha-galactosidase A (Homo sapiens) (P06280 whole entry, looked up): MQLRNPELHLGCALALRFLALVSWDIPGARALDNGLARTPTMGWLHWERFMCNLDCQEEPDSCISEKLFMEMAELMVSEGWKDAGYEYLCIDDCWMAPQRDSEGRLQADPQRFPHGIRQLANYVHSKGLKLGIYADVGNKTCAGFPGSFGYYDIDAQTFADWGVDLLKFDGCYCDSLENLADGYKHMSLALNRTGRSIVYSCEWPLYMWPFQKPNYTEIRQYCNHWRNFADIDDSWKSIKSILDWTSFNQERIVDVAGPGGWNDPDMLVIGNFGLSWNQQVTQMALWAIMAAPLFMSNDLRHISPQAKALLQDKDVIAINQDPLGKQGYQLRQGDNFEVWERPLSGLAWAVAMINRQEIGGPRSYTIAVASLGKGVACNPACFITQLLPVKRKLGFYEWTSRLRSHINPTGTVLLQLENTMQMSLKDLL
# Sequence of Cytochrome P450 1A2 (Homo sapiens) (P05177 whole entry, looked up): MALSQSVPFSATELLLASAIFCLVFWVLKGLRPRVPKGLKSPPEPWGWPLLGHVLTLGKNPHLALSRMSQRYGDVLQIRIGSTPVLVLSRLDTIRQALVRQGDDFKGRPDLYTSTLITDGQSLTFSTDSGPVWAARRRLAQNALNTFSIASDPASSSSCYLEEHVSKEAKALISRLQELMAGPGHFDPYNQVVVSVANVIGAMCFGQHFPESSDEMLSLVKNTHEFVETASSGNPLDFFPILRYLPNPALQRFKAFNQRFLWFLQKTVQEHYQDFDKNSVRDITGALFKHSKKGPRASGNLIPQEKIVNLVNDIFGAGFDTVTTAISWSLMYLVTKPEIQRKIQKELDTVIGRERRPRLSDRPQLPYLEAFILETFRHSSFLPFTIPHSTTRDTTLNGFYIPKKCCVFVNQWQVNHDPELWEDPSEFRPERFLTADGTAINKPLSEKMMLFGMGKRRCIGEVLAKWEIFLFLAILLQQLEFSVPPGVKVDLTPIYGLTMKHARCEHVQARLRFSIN
smiles,measurement,setting,value
Nc1ncnc2c1ncn2[C@@H]1O[C@H](COP(=O)(O)OP(=O)(O)O)[C@@H](O)[C@H]1O,Potency,[1],inactive
same,Potency,[2],inactive
same,Potency,[3],inactive
same,Potency,[4],inactive
same,Potency,[5],inactive
CO[C@]1(C2=NCCN2)COc2ccccc2O1,"activity change, negative = inhibition",[6],-14% (inactive)
same,Potency,[7],inactive
same,"activity change, negative = inhibition",[8],-11% (inactive)
same,"activity, negative = inhibition",[9],13.6% (inactive)
same,Potency,[10],> 46 µM (inactive)
same,Potency,[11],> 46 µM (inactive)
same,Potency,[12],inactive
same,Potency,[13],inactive
same,outcome,[14],inactive
same,Potency,[15],inactive
same,Potency,[16],0.794 µM (active)
same,Potency,[17],inactive
same,Potency,[18],inactive
same,outcome,[19],inactive
same,outcome,[20],inactive
same,outcome,[21],inactive
same,"activity change, negative = inhibition",[22]; at 57.5 µM (top of the series),1.12% (inactive)
same,max response,[22]; measured here: cell count channel max response,8.44%
same,max response,[22]; measured here: lipid channel max response,10.7%
same,Potency,[3],inactive
same,Potency,[4],inactive
